Results from PubChem BioAssay (NCATS).
Records with an inconclusive call do not appear. Activity calls are given as the source filed them. Calls come from the whole dose curve.

Key:
[1] = Primary qHTS for inhibitors of SARS-S pseudo-typed particle cell entry (AID 1479145); note: nearly all actives have a fitted effect of over 45% in size; for activity change, negative = inhibition: series mostly up to about 57 µM
[2] = Primary qHTS for Huh7 cytotoxicity: counterscreen for inhibitors of MERS-S pseudotyped particle cell entry (AID 1479147)
[3] = Primary qHTS for inhibitors of MERS-S pseudo-typed particle cell entry (AID 1479149); note: nearly all actives have a fitted effect of over 60% in size; for activity change, negative = inhibition: series mostly up to about 57 µM
[4] = Primary qHTS for Vero E6 cytotoxicity: counterscreen for inhibitors of SARS-S pseudo-typed particle cell entry (AID 1479150)
% is set by controls: 0 for no effect and ±100 for the full control effect.

CCOC(=O)c1ccccc1O
inactive: Potency [1] | Potency [2] | Potency [3] | Potency [4]

O=P(O)(O)C(Sc1ccc(Cl)cc1)P(=O)(O)O
inactive: activity change, negative = inhibition [1] -6.9% [at 0.573 µM] | outcome [2] inactive [at 0.573 µM] | outcome [3] inactive [at 0.573 µM] | outcome [4] inactive [at 0.573 µM]

CC(=O)Nc1ccc(OC(=O)c2ccccc2OC(C)=O)cc1
inactive: Potency [1] | Potency [2] | Potency [3] | Potency [4]

C=CCc1ccc(O)c(OC)c1
inactive: Potency [1] | Potency [2] | Potency [3] | Potency [4]

C#C[C@]1(O)CC[C@H]2[C@@H]3CCc4cc(OC5CCCC5)ccc4[C@H]3CC[C@@]21C
inactive: Potency [1] | Potency [2] | Potency [3] | Potency [4]

CCCCCCCC(=O)OCC(COC(=O)CCCCCCC)OC(=O)CCCCCCC
inactive: Potency [1] | Potency [2] | Potency [3] | Potency [4]

NS(=O)(=O)c1ccc(Cl)c(S(N)(=O)=O)c1
inactive: Potency [1] | Potency [2] | Potency [3] | Potency [4]

CCOc1ccc(NC(=O)CC(C)O)cc1 (configuration not stated)
inactive: Potency [1] | Potency [2] | Potency [3] | Potency [4]

CCC(Cc1c(I)cc(I)c(N)c1I)C(=O)O (configuration not stated)
inactive: Potency [1] | Potency [2] | Potency [3] | Potency [4]

Cc1ccc(C(=O)c2ccc(CC(=O)O)n2C)cc1
inactive: Potency [1] | Potency [2] | Potency [3] | Potency [4]

COCCCOc1ccnc(CS(=O)c2nc3ccccc3[nH]2)c1C (configuration not stated)
inactive: Potency [1] | Potency [2] | Potency [3] | Potency [4]

COc1ccc(NS(=O)(=O)c2ccc(N)cc2)nn1
inactive: Potency [1] | Potency [2] | Potency [3] | Potency [4]

CN(C)CCN(Cc1ccsc1)c1ccccn1
inactive: Potency [1] | Potency [2] | Potency [3] | Potency [4]
